SMARCA2 act = increases SMARCA2 function in MMTV reporter cells; activation, % at 9.1 µM; MG213 cells, MMTV-luciferase reporter, dexamethasone, overnight; hit rate 1% among 370,000; in the data active = activation above about 7.8%;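 also: 0% = vehicle wells and 100% = reference activator wells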
DAX1 StAR inh = DAX1 (NR0B1) inhibition, primary screen; HEK293T StAR-luciferase reporter, SF-1/DAX-1 repression relief; inhibition, % at 6.8 µM; hit rate 1.1% among 370,000; AID 652010;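 active = inhibition above the mean over all tested compounds plus 3 SD, cut at about 3.6% in these data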;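 also: 0% = DAX-1 cells with DMSO and 100% = cells lacking DAX-1 with DMSO; higher inhibition means more luminescence from relief of DAX-1 repression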
hcDAF-12 act = activates DAF-12 receptor from parasite H. contortus | HEK293 hcDAF-12 lit1-tk-luc reporter, luminescence; 0% DMSO, 100% Δ7-dafachronic acid | activation, % at 6.8 µM | hit rate 1.4% among 370,000 | AID 652067;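 active = activation above the mean of all tested compounds plus 3 SD, cut at about 5.5% in these data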;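 also: 100% = response to 3 µM Δ7-dafachronic acid high control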
ssDAF-12 act = activators of S. stercoralis DAF-12 nuclear receptor; activation, % at 6.8 µM; AID 652126; HEK293 ssDAF-12/GRIP1 lit1-tk-luc reporter, luminescence; % of 3 µM dafachronic acid response; hit rate 1% among 370,000;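 active = activation above the mean over all tested compounds plus 3 SD, cut at about 0.9% in these data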;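 also: 0% = DMSO-only wells and 100% = 3 µM delta7-dafachronic acid wells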
hgDAF12 agonist = agonists of H. glycines DAF-12 nuclear receptor; activation, % at 6.8 µM; hit rate 1.8% among 370,000; HEK293 GAL4-hgDAF12 UAS-luciferase reporter, agonist luminescence; normalized to butyrate control;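 active = activation above a cutoff set at the mean of all screened compounds plus 3 SD, cut at about 10% in these data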;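 also: 0% = DMSO wells and 100% = sodium butyrate wells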
SMARCA2 conf = confirmation of SMARCA2 (BRM) function activators; shares compounds with SMARCA2 act; hit rate 30% among 3,500; MG213 cells, MMTV-luciferase with dexamethasone, luminescence, overnight; MG213 cells expressing E1A, Rb sequestered; DMSO wells 0%, reference activator 100%; activation, % at 9.1 µM;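 active = activation above its plate's cutoff, the mean activation of tested wells plus 3 SD, cut at about 7.9% in these data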
VP16 Luc act = GAL4-VP16 reporter activation counter-screen; hit rate 41% among 3,500; activation, % at 9.1 µM; HEK293 GAL4-VP16 pG5luc reporter, luciferase luminescence; scaled: DMSO wells 0%, SAHA wells 100%; shares compounds with SMARCA2 act;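 active = activation above the solvent-only control well mean plus 3 SD, averaged across control plates, cut at about 5.2% in these data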
An asterisk follows results filed as active; . = not tested or not shown. Only some compounds are listed: those with a hit (about 4.2% of all), similar ones and a draw of the others.

SMILES	SMARCA2 act	DAX1 StAR inh	hcDAF-12 act	ssDAF-12 act	hgDAF12 agonist	SMARCA2 conf	VP16 Luc act
COc1cccc2cc(C(=O)OCC(=O)NCc3ccc4c(c3)OCO4)c(=O)oc12	11*	1	4	0	10	6	5
C[C@@H]1CN([C@@H](C)CO)C(=O)CCCn2cc(nn2)CO[C@H]1CN(C)C(=O)Nc1ccccc1	-4	1	0	-1	-1	.	.
COc1ccc(C2N(c3cc(Cl)ccc3OC)C(=O)C3CCCN32)c(OC)c1 (stereo unspecified)	9.5*	-1	0	-2	-3	3	0
Cc1ccccc1C1c2[nH]c3ccccc3c2CCN1C(=O)c1ccc(=O)n(C)n1 (stereo unspecified)	9.6*	0	6	-1	8	2	1
O=S(=O)(NNc1ccc(Cl)nn1)c1ccc(F)cc1	8.4*	-1	2	0	-1	1	1
N#Cc1ccc(-c2nc3c4ccccc4ccn3c2Cc2ccccc2C(F)(F)F)cc1	-4	-2	4	0	9	.	.
O=C(Oc1c(CN2CCOCC2)cc(Cl)c2cccnc12)c1ccccc1F	39*	-1	1	-2	-2	13*	1
Cc1c(/C=C/C(=O)c2ccccc2)cnn1C	4	0	1	-1	5	.	.
CC(C)Cn1c(=O)cc(N2CCN(c3cccc(C(F)(F)F)c3)CC2)[nH]c1=O	.	.	0	0	4	.	.
O=c1c2sc(-c3ccccc3)cc2nc2n1CCC2	9.9*	4.3*	5.8*	0.9*	13*	2	4
COc1ccc(-n2c(C)c3c(OC)cccc(=O)c3c2C)cc1	11*	1	1	0	0	-3	1
O=C(CCc1ccccc1-c1ccccc1CCNC(=O)c1ccc(F)c(F)c1)NCc1ccccc1	-2	0	-1	-1	-2	.	.
CCCCCCCCNc1nc(Cl)nc(NCc2ccco2)n1	11*	0	4	-1	-1	0	0
CC1(C(=O)OCc2cc(=O)n3cc(Br)ccc3n2)CC1(Cl)Cl (stereo unspecified)	10*	3	2	0	11*	9.4*	13*
COc1ccc(S(=O)(=O)N2CCC[C@H]2C(=O)N2CCC[C@H]2C(=O)NCc2ccccn2)cc1C	-3	-1	1	-1	2	.	.
CC1=CC2=NC(=O)/C(=C\c3cc(C)n(-c4ccccc4)c3C)C(=N)N2O1	-3	0	-1	-1	-2	.	.
C=C(C)CSc1nc2ncccc2[nH]1	0	0	-1	-1	-2	.	.
CN(C)c1ccc(NC(=O)C(=O)C2C(=O)Nc3ccccc32)cc1 (stereo unspecified)	1	0	3	0	2	.	.
CCOc1cc2c(c3c1C(c1ccccc1)N(S(=O)(=O)c1ccc(C)cc1)C3)C(=O)C=CC2=O (stereo unspecified)	-3	0	0	0	-2	.	.
S=C(Nc1ccccc1)c1ccccn1	8.2*	1	5	0	8	30*	9.4*
CCCOc1ccc(/C(O)=C2\C(=O)C(=O)N(c3ccccn3)C2c2ccccc2F)cc1C (stereo unspecified)	15*	1	2	-1	6	5	4
O=C(c1ccccc1)c1ccc2c(c1)OCCOCCOCCOCCO2	-2	0	-1	-1	0	.	.
CNc1nc(C)nc(-c2ccccc2O)n1	8.7*	1	0	-1	7	8	5.1*
CCN(C(=O)COC(=O)c1c(-c2ccccc2)noc1C)C1CCS(=O)(=O)C1 (stereo unspecified)	8.6*	-1	-1	-1	1	-3	1
O=C(CSc1ccccc1)NC1CCCCN(Cc2ccc(Cl)cc2)C1=O (stereo unspecified)	-4	-1	-1	-2	-1	.	.
SMILES	SMARCA2 act	DAX1 StAR inh	hcDAF-12 act	ssDAF-12 act	hgDAF12 agonist	SMARCA2 conf	VP16 Luc act
COC(=O)[C@]12C[C@H](CC(=O)NCc3ccccc3)C(=O)N(CCc3ccc(OC)c(OC)c3)C1=C[C@H](COCc1ccccc1)O[C@@H]2C	-4	-1	-4	-2	1	.	.
COc1cccc(C(=O)n2ccc3ccc(-c4ccc5ccn(Cc6ccc(C#N)cc6)c5c4)cc32)c1	-2	-1	0	-1	3	.	.
O=c1[nH]c2ccccc2nc1-c1cccs1	8.2*	1	2	0	4	8.6*	4
N#Cc1c(NC(=O)C2CC2)sc2c1CCCCC2	8.9*	0	4	-2	3	7	7.4*
NS(=O)(=O)c1ccc(CCNC(=S)NC2CCCC2)cc1	-2	0	5	0	4	.	.
CCN(CC)CCN1C(=O)C(=O)/C(=C(/O)c2cnn(-c3ccccc3)c2C)C1c1ccc(C)o1 (stereo unspecified)	12*	1	1	-2	7	6	3
CCCC[C@H]1C2CC(OC(=O)Nc3cccc(C(F)(F)F)c3)C(C2)[C@H]2CCCCN21 (stereo partly specified)	-4	0	-1	-1	7	.	.
CN1CCN(c2ccc(NC(=O)c3ccc(-c4ccc(Cl)cc4)o3)cc2)CC1	9.1*	-4	-2	-1	3	7	0
CC(C)(C)OC(=O)N1CCC[C@@H]1C(=O)N1CCC[C@@H]1C(=O)NCc1ccccc1Cl	-4	0	-1	0	1	.	.
Cc1cc(NCc2ccccn2)n2ncc(-c3ccc(Cl)cc3)c2n1	3	1	3	-1	9	.	.
CCOC(=O)[C@@]12CCCC3=C1N(CCC3)C(=O)[C@H]2CC(=O)NCCCCc1ccccc1	1	0	-1	-1	-3	.	.
COc1ccc(C(C)=O)cc1CSC(=S)N1CCSCC1	-6	-2	-2	-1	-3	.	.
O=C(Nc1ccc2c(c1)OCCO2)c1c(Cl)cccc1Cl	-1	0	-1	-1	2	.	.
COc1ccc(-c2cc(C(=O)NN=Cc3ccc(O)c(OC)c3)[nH]n2)cc1	2	0	-1	-1	7	.	.
COc1ccccc1CNc1nc(NCc2ccc3occc3c2)c2sccc2n1	-3	-3	-4	-2	-6	.	.
CCOC(=O)/C(C#N)=C/c1c(Oc2cc(C)cc(C)c2)nc2ccccn2c1=O	8.2*	1	0	-1	-3	-3	0
CC(C)(C)NC(=O)C1c2ccccc2OCC(=O)N1CCc1ccccc1 (stereo unspecified)	-6	1	3	-1	2	.	.
S=C(Nc1ccccc1)OCCN1CCCC12CCC(c1ccccc1)CC2 (stereo unspecified)	.	.	1	-1	2	.	.
COc1cc(/C=N/NS(=O)(=O)c2ccc(C)cc2)ccc1OCc1ccc(C(=O)O)cc1	9.4*	3	3	0	13*	19*	14*
